Our source for the outcome values is PubChem BioAssay AID720566 (Broad Institute, 2013).

Measured potencies and affinities stand elsewhere. Calls of active or inactive are those of the source.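 How the source made its calls: active means in all runs, an absorbance decrease of 25% or more of the average positive control decrease; inconclusive means runs conflict, with both active and inactive results; inactive means all runs inactive, opposite-direction effects included.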

Sequence of Protein disulfide-isomerase A6 (Homo sapiens) (Q15084 whole entry, looked up): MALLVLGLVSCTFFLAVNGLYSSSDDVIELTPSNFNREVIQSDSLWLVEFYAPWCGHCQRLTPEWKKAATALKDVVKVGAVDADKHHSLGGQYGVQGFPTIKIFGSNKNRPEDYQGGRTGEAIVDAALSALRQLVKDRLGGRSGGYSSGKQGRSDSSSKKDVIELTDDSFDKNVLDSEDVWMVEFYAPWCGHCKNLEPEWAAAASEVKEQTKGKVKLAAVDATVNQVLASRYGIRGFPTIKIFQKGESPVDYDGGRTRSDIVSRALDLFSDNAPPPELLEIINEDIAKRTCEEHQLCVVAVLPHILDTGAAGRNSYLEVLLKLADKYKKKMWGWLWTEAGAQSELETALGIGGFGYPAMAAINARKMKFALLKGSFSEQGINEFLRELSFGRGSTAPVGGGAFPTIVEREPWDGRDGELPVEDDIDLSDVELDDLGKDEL

The assay has as its target Protein disulfide-isomerase A6 (Homo sapiens) (UniProt Q15084). The assay can be described thus: inhibitors of ERp5-mediated insulin aggregation, dose response, biochemical, turbidity, absorbance 650 nm, cherry-picked samples (AID 720566).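 Further: negative values mean less insulin aggregation so ERp5 inhibition.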 To be noted: Recombinant ERp5 insulin aggregation; series mostly up to 35 µM.
As to `COc1ccc2c3c([nH]c2c1)[C@H](CO)N(Cc1ccccc1Cl)CC31CN(C(=O)C2CC2)C1`, the result was inactive.
The result for `CN(C)C(=O)C[C@@H]1C[C@@H]2c3cc(NS(C)(=O)=O)ccc3O[C@@H]2[C@H](CO)O1` reads “inactive”; that for `C[C@H](CO)N1C[C@H](C)[C@@H](CN(C)S(=O)(=O)c2cn(C)cn2)Oc2ccc(NC(=O)c3ccncc3)cc2CC1=O`, “inactive”; that for `O=C(COC(=O)CCc1nc2ccccc2c(=O)[nH]1)Nc1c(Cl)cccc1C(F)(F)F`, “inactive”.
With `Cc1cc(Br)cc(Br)c1OCC(=O)NNC(=O)CCC(=O)NCc1ccccc1` the entry was “inactive”; with `COc1ccccc1S(=O)(=O)N1C[C@H](O)COC[C@H]2O[C@@H](CC(=O)O)CC[C@@H]21`, “inactive”.
As to `CCCNC(=O)C[C@H]1CC[C@@H]2[C@@H](COc3ccc(NC(=O)c4ccccc4)cc3C(=O)N2C)O1`, the result was inactive.
With `O=C(C[C@H]1C[C@H]2c3cc(NC(=O)CC4CC4)ccc3O[C@H]2[C@@H](CO)O1)NCc1ccc(-c2ccccc2)cc1` the entry was “inactive”; with `O=C(CN1C(=O)NC2(CCCC2)C1=O)Nc1cc(C(F)(F)F)ccc1N1CCCCC1`, “inactive”.
With `COCC(=O)N1CC2(C1)CN(Cc1ccccc1F)[C@H](CO)c1[nH]c3cc(OC)ccc3c12` the entry was “inactive”; with `C[C@H]1CN([C@@H](C)CO)C(=O)c2cc(-c3cccc(C#N)c3)cnc2O[C@@H]1CN(C)Cc1cncnc1`, “inactive”; with `Cc1noc(C)c1NC(=O)Nc1ccc2c(c1)C(=O)N([C@H](C)CO)C[C@@H](C)[C@@H](CN(C)C(=O)Nc1ccc(F)cc1)O2`, “inactive”.
For the molecule `COCC#Cc1cnc2c(c1)C(=O)N([C@@H](C)CO)C[C@H](C)[C@@H](CN(C)C(=O)NC1CCCC1)O2`, the result was inactive.
The result for `O=C(c1cccc(F)c1)N1CCCCN2[C@H](C1)[C@H](c1ccc(-c3ccccc3)cc1)[C@@H]2CO` reads “inactive”.
In the case of `O=C(C[C@@H]1C[C@H]2c3cc(NC(=O)C4CCC4)ccc3O[C@H]2[C@@H](CO)O1)NCC(F)(F)F`, the result was inactive.
As for `C[C@@H]1CN([C@H](C)CO)C(=O)c2cc(NC(=O)Nc3cccc4ccccc34)ccc2O[C@@H]1CN(C)C(=O)Nc1cccc2ccccc12`, the result was inactive.
The result for `C[C@@H]1CN([C@@H](C)CO)C(=O)c2cc(NC(=O)Nc3ccc4c(c3)OCO4)ccc2O[C@@H]1CN(C)Cc1ccc(C(=O)O)cc1` reads “inactive”.
With `COCCNC(=O)c1ccccc1NS(=O)(=O)c1ccc(C)c([N+](=O)[O-])c1` the entry was “inactive”.
With `C[C@@H]1CN([C@@H](C)CO)C(=O)Cc2cc(NC(=O)Nc3ccc(C(F)(F)F)cc3)ccc2O[C@@H]1CN(C)Cc1ccc(Cl)c(Cl)c1` the entry was “inactive”; with `C[C@@H]1CN([C@H](C)CO)C(=O)c2cc(NC(=O)Nc3ccc(F)cc3)ccc2O[C@H]1CN(C)Cc1ccc(-c2ccccc2)cc1`, “inactive”.
For the molecule `CO[C@H]1CN(C)C(=O)c2cc(NC(=O)CC(F)(F)F)ccc2OC[C@H](C)N(C(=O)C2CC2)C[C@@H]1C`, the result was inactive.
With `C[C@@H]1CN([C@H](C)CO)C(=O)c2cccc(NC(=O)Nc3cccc4ccccc34)c2O[C@@H]1CN(C)C(=O)Nc1ccc(C(F)(F)F)cc1` the entry was “inactive”; with `COCCNC(=O)C[C@@H]1C[C@H]2c3cc(NC(=O)NC4CCCC4)ccc3O[C@H]2[C@@H](CO)O1`, “inactive”; with `CC(C)C#Cc1ccc2c(c1)O[C@@H](CN(C)C(=O)C1CC1)[C@@H](C)CN([C@@H](C)CO)S2(=O)=O`, “inactive”.
As to `Cc1ccc(S(=O)(=O)N(CC(O)CN2CCOCC2)c2cccc([N+](=O)[O-])c2)cc1` (stereo not drawn), the result was inactive.
With `C/C=C/c1ccc2c(c1)O[C@@H](CN(C)S(C)(=O)=O)[C@H](C)CN([C@H](C)CO)S2(=O)=O` the entry was “inactive”; with `C[C@H](CO)N1C[C@H](C)[C@H](CN(C)Cc2ccc(C(F)(F)F)cc2)Oc2ccc(NC(=O)Nc3cccc4ccccc34)cc2CC1=O`, “inactive”.
With `O=C1[C@@H](c2ccccc2)CC[C@@H]2C=CC[C@H]3CCN1[C@@H]32`, the outcome was inactive.
With `C[C@H]1CN([C@@H](C)CO)C(=O)Cc2cc(NC(=O)Nc3cccc4ccccc34)ccc2O[C@H]1CN(C)Cc1ccc(C(F)(F)F)cc1` the entry was “inactive”; with `CN1CCN(C(=O)C[C@@H]2C[C@@H]3c4cc(NC(=O)C5CCOCC5)ccc4O[C@@H]3[C@H](CO)O2)CC1`, “inactive”.
The result for `COC(=O)[C@]1(C)N[C@H](CN(C)S(=O)(=O)c2ccc(OC(F)(F)F)cc2)[C@@H]2C(=O)N(C)C(=O)[C@@H]21` reads “inactive”.
The result for `COc1ccc2c3c([nH]c2c1)[C@H](CO)N(C(=O)c1ccc(F)cc1)CC31CCN(C(=O)Nc2cccc(F)c2)CC1` reads “inactive”; that for `C[C@H]1CN([C@@H](C)CO)C(=O)CCCn2cc(nn2)CO[C@@H]1CN(C)Cc1cccc(C(F)(F)F)c1`, “inactive”.
